We go through twelve compounds from PubChem BioAssay (NCATS).

Molecules are shown by their SMILES. Inconclusive results are not listed. Active and inactive are the calls of the source. Unless noted, calls come from the whole dose curve; as a rule, active = well fitted curve in the direction sought with a large enough effect; inconclusive = small, poorly fitted or top-dose-only effect, or another doubt; inactive = no such curve, though single readings can be large; an effect the other way counts as inactive or inconclusive.

Assay [1] is described as follows: High-throughput drug toxicity screening in the BPDCN cell line Gen2.2 (AID 1224824; call rule not given here;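 note: cells exposed to compounds for 48 h before reading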). To be noted: Gen2.2 BPDCN cells; at 45.8 µM (top of the series) unless noted. In short, it runs like this:
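Gen2.2, 500 cells/well, phenol red-free RPMI/10% FBS/Pen-Strep; 48 h cpd, 37 °C/5% CO2; CTG lum, 15 min RT. Norm: DMSO = 100%, bortezomib 9.2 uM final = 0%.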

Assay [2] in a line: High-throughput drug toxicity screening in the BPDCN cell line Cal-1 (AID 1224825; call rule not given here). To be noted: Cal-1 BPDCN cell viability, qHTS; at 45.8 µM (top of the series) unless noted. In short, it runs like this: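 Viability of the BPDCN line Cal-1 is measured as ATP-based luminescence (CellTiter-Glo) following 48 h incubation with compounds. Percent activity uses DMSO-treated wells as 100% and 9.2 uM bortezomib as 0%.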

Assay [3] in a line: qHTS assay for measurement of the activity of small molecule inhibitors on Zika virus induced Caspase-3 activity in human iPSC derived neural progenitor cells (hNPCs) (AID 1224857). Note: nearly all actives have a fitted effect of over 65% in size. Note: potency is the fitted concentration of half-maximal effect. The procedure, abridged: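 In medium with heparin 2 ug/ml and cyclopamine 2 uM, hNPCs (350 cells/well) received compound for one hour and then Zika virus at 2 FFU/cell; caspase activity was measured by Caspase-Glo 3/7 luminescence 6 h post-infection.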
For orientation: Quantitative high-throughput screening tests each substance at several concentrations.

The nature of assay [4]: qHTS assay for measurement of the activity of small molecule inhibitors on Zika virus induced Caspase-3 activity in human astrocytoma cells (AID 1224859).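 Note: plate controls were ZIKV-infected untreated cells for no effect and uninfected cells for full effect.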 In short, it runs like this: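 A cell-based luminescent caspase-3/7 assay used SNB-19 cells infected with ZIKV (2 FFU/cell) for 6 h following 1 h compound pretreatment.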
A short description of assay [5]: qHTS Screen of the MIPE 4.0 Collection Against Ewings Sarcoma (RDES) (AID 1259252). Note: nearly all actives have a fitted effect of over 35% in size. Note: potency is the fitted concentration of half-maximal effect. In short, it runs like this:
(§1)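 Measured: ATP luminescence (CellTiter-Glo) 10 min after reagent addition, following 48 h drug treatment. Relative luciferase units converted to percent activity, with no-cell wells as full and DMSO wells as zero inhibition.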

Assay [6] can be described thus: qHTS Screen of the MIPE 4.0 Collection Against Ewings Sarcoma (TC71) (AID 1259253). Note: nearly all actives have a fitted effect of over 40% in size. Note: potency is the fitted concentration of half-maximal effect. The procedure, abridged:
as §1

Assay [7] can be described thus: qHTS Screen of the MIPE 4.0 Collection Against Ewings Sarcoma (EW8) (AID 1259255).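 For viability: 100% = DMSO-treated cells and 0% = medium-only wells without cells.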 Note: nearly all actives have a fitted effect of over 35% in size. Note: potency is the fitted concentration of half-maximal effect. The procedure, abridged: as §1
A short description of assay [8]: qHTS Screen of the MIPE 4.0 Collection Against Ewings Sarcoma (TC32) (AID 1259256). Note: nearly all actives have a fitted effect of over 45% in size. Note: potency is the fitted concentration of half-maximal effect. In short, it runs like this:
as §1

A short description of assay [9]: P-glycoprotein substrates identified in KB-3-1 adenocarcinoma cell line, qHTS therapeutic library screen (AID 1346986). Note: nearly all actives have a fitted effect of over 60% in size. In short, it runs like this:
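Using luminescence to quantify ATP, parental and P-gp-overexpressing KB cells were compared after 72 h compound titration. KB-8-5-11 was also run with the P-gp inhibitor tariquidar.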

Assay [10] is described as follows: P-glycoprotein substrates identified in KB-8-5-11 adenocarcinoma cell line, qHTS therapeutic library screen (AID 1346987). Note: nearly all actives have a fitted effect of over 65% in size. Note: potency is the fitted concentration of half-maximal effect. In short, it runs like this: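 Human cervical adenocarcinoma KB-8-5-11 cells, selected in colchicine to over-express P-gp and assayed without it, were exposed for 72 h to titrated compounds. An ATP-based luminescent viability signal gave AC50.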

On to `C[C@H](O)[C@@H]1C(=O)N2C(C(=O)O)=C(S[C@@H]3CN[C@H](CNS(N)(=O)=O)C3)[C@@H](C)[C@@H]12`, for which the cell viability, % of control (lower = more cytotoxic) in assay [1] was 119%. For the same compound, the viability (% of control) in [2] came out at 112%. For the same compound, the Potency result in [3], in assay [4], in [5], in [6], in assay [7] and in assay [8] was “inactive” in each case. Further, the Potency result in [9] and in [10] was “inactive” each time.

As to `CCCCCCCCCCCCCCCC(=O)OC[C@@H](NC(=O)C(Cl)Cl)[C@H](O)c1ccc([N+](=O)[O-])cc1`, in assay [1], the cell viability, % of control (lower = more cytotoxic) was 132%. Besides, the viability (% of control) in assay [2] turned out to be 117%. The Potency result in assay [3], in [4], in [5], in [6], in assay [7] and in assay [8] was “inactive” throughout. Moreover, the Potency result in assay [9] and in assay [10] was “inactive” in each case.

On to `O=C(O)CCCCC(CCSCc1ccccc1)SCc1ccccc1` (stereo not drawn), for which the cell viability, % of control (lower = more cytotoxic) in assay [1] is 54.3%. The viability (% of control) in assay [2] is 23.9%. Moreover, the Potency entry in assay [3], in [4], in assay [5], in assay [6], in assay [7] and in [8] was “inactive” each time. In addition, the Potency entry in assay [9] and in [10] was “inactive” throughout.

Regarding `C[C@@H](NCc1cc2ccccc2[nH]1)c1cccc2ccccc12`, in [1], the cell viability, % of control (lower = more cytotoxic) is 171%. Moreover, the viability (% of control) in assay [2] turned out to be 108%. Further, the Potency result in assay [3], in assay [4], in assay [5], in assay [6], in assay [7] and in assay [8] was “inactive” throughout. Moreover, the Potency result in assay [10] was “inactive”.

As for `NC1=N[C@H]2[C@H](CS[C@H]2CCCCC(=O)O)N1`, the cell viability, % of control (lower = more cytotoxic) in assay [1] turned out to be 175% [at 23.2 µM]. Besides, the viability (% of control) in [2] worked out at 126% [at 23.2 µM]. Besides, the Potency entry in assay [3], in assay [4], in [5], in [6], in assay [7] and in [8] was “inactive” throughout. In addition, the Potency result in assay [9] and in assay [10] was “inactive” in each case.

Turning to `CC(=O)O[C@H]1C[C@@H]2CC[C@H]3[C@H]4C[C@H]([N+]5(C)CCCCC5)[C@@H](OC(C)=O)[C@@]4(C)CC[C@@H]3[C@@]2(C)C[C@H]1[N+]1(C)CCCCC1`, the cell viability, % of control (lower = more cytotoxic) in [1] worked out at 232%. Besides, the viability (% of control) in [2] is 120%. Moreover, the Potency result in assay [3], in [4], in [9] and in [10] was “inactive” in each case. For the same compound, the Potency is 1.32 µM (active) in assay [5], 1.05 µM (active) in [6], 2.64 µM (active) in assay [7] and 2.35 µM (active) in assay [8].

For `CCOc1cc2c(c(F)c1OCC)C(=N)N(CC(=O)c1cc(N3CCOCC3)c(OC)c(C(C)(C)C)c1)C2`, in assay [1], the cell viability, % of control (lower = more cytotoxic) turned out to be 4.1%. For the same compound, in [2], the viability (% of control) was determined as 2.82%. In addition, the Potency entry in [3] and in [4] was “inactive” each time. Besides, the Potency in [5] is 9.35 µM (active); in assay [6] it was 10.5 µM (active); in assay [7], 13.2 µM (active); in assay [8] it was 8.33 µM (active); in assay [10], 20.9 µM (active).

On to `c1coc(CNc2ncnc3nc[nH]c23)c1`, for which, in assay [1], the cell viability, % of control (lower = more cytotoxic) stood at 90.9%. The viability (% of control) in assay [2] stood at 102%. The Potency entry in assay [3], in assay [4], in [5], in [6], in assay [7] and in assay [8] was “inactive” throughout. Also, the Potency result in [10] is “inactive”.

For `C[C@@H]1CC[C@@]2(OC1)OC1CC3C4CC=C5CC(O)CCC5(C)C4CCC3(C)C1[C@@H]2C` (stereo partly drawn), the cell viability, % of control (lower = more cytotoxic) in assay [1] is 128%. Further, the viability (% of control) in assay [2] worked out at 115%. The Potency entry in assay [3], in assay [4], in assay [5], in assay [6], in assay [7] and in assay [8] was “inactive” in each case. The Potency entry in assay [10] is “inactive”.

For the compound `O=S(=O)(O)CCSSCCS(=O)(=O)O`, the cell viability, % of control (lower = more cytotoxic) in assay [1] stood at 33.7%. Moreover, in assay [2], the viability (% of control) was 35.3%. In assay [3], the Potency is 29.6 µM (active). The Potency result in [4], in assay [5], in assay [6], in [7], in [8] and in assay [10] was “inactive” each time.

As to `COc1ccc(Nc2nccc(NCCO)n2)cc1`, in assay [1], the cell viability, % of control (lower = more cytotoxic) came out at 195%. The viability (% of control) in assay [2] is 111%. For the same compound, the Potency entry in [3], in assay [4], in [5], in assay [6], in [7] and in [8] was “inactive” each time. Also, the Potency entry in assay [10] is “inactive”.

Consider `CCS(=O)(=O)Nc1ccc2[nH]c(O)c(C(=Nc3ccc(CN4CCCCC4)cc3)c3ccccc3)c2c1`, for which, in assay [1], the cell viability, % of control (lower = more cytotoxic) is 2.51%. In assay [2], the viability (% of control) is 7.15%. Also, the Potency entry in assay [3], in assay [4] and in assay [10] was “inactive” each time. Further, the Potency in assay [5] is 0.662 µM (active); in assay [6], 0.132 µM (active); in assay [7], 0.0833 µM (active); in [8], 0.0833 µM (active).
